Source: PubChem BioAssay (Milwaukee Institute for Drug Discovery)
Rows were chosen to be rich in hits. Some 6.8% of all compounds tested hit in one or more screens of this group.
NS3h inh CB – blocks HCV NS3 helicase binding to DNA | NS3h Cy5-dT15 DNA binding, fluorescence polarization | inhibition, % at 100 µM | hit rate 1.6% among 16,000;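 active = inhibition above the average over every tested compound plus 3 SD, cut at about 40% in these data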
Cy5 interf NS3h – Cy5 fluorescence interference, HCV helicase counter-screen; Cy5-dT15 DNA with NS3h; actives lie on both sides; signal over control mean, under 1 quenches; hit rate 6% among 16,000; fluorescence interference ratio at 100 µM;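 active = compound fluorescence over control fluorescence at most 0.8, a quencher, or at least a set upper limit, an enhancer; inactive = ratio between 0.8 and the set upper limit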
* = called active by the depositor.

SMILES	NS3h inh CB	Cy5 interf NS3h
O=C(Oc1cccc2ccccc12)c1ccc(Cl)cc1Cl	6	0.64*
O=C(COc1ccccc1[N+](=O)[O-])Nc1ccc2oc(-c3cc(Br)ccc3Cl)nc2c1	-18	1.2*
CCCC(C)NC(=O)c1ccc([N+](=O)[O-])cc1 (configuration not stated)	3	1
Cc1ccc2oc(-c3cccc(NC(=O)c4ccc(-c5ccc([N+](=O)[O-])cc5C)o4)c3C)nc2c1	6	1.1
COc1ccc(S(=O)(=O)N(CC(=O)Nc2ccccc2C(F)(F)F)Cc2ccccc2)cc1OC	14	0.63*
O=C1/C(=C\Nc2ccc3c(c2)OCO3)CCc2ccccc21	4	0.98
CC(=O)N1C(=O)/C(=C/C(=O)c2ccccc2)c2ccccc21	9	0.79*
Cc1nc2cc(-c3cccc(F)c3)[nH]n2c(=O)c1Cl	6	1.1
COc1ccc(CN2CCN(S(C)(=O)=O)CC2)cc1OCc1ccccc1	5	1
CCOc1ccc(/C=C2\C(=O)NC(=S)N(c3ccc(C)cc3)C2=O)cc1Cl	6	0.9
COc1ccc(Cl)cc1N(CC(=O)NCC(C)C)S(=O)(=O)c1ccc(C)c([N+](=O)[O-])c1	19	0.71*
O=C(O)CCCc1nc2ccccc2s1	-5	1
COc1cc(C2CC(C(F)(F)F)n3ncc(C(=O)N4CCN(Cc5ccccc5)CC4)c3N2)cc(OC)c1OC (configuration not stated)	5	1
Cc1ccc(NC2=C(Cl)C(=O)N(c3ccc(Cl)cc3)C2=O)cc1C	-10	0.93
COc1ccc(C(=O)N/C(=C/c2ccc(-c3ccc(Cl)cc3)o2)C(=O)N(C)C)cc1	20	0.86
COc1ccc(C(O)=C2C(=O)C(=O)N(CCc3ccccc3)C2c2ccc(F)cc2)cc1 (configuration not stated)	-10	0.95
COc1ccccc1CC1CC(=O)N(c2ccc(Cl)c(Cl)c2)C1=O (configuration not stated)	1	1
O=C1NC(=S)N(c2ccccc2)C(=O)/C1=C/c1ccc(-c2cccc(Cl)c2Cl)o1	13	0.96
CCNC(=O)/C=C/c1cn(-c2ccccc2)nc1-c1ccccc1	10	0.97
CC(=O)NC(NC(=S)Nc1cccc(Cl)c1)C(Cl)(Cl)Cl (configuration not stated)	19	1.2*
Cc1ccc(C(=O)/C=C(/N)C(F)(F)F)cc1	10	0.73*
COc1ccc(Cl)cc1N(CC(=O)NCCSc1ccc(C)cc1)S(=O)(=O)c1ccccc1	17	0.99
COc1cc(/C=C(\C#N)C(=O)NCC2CCCO2)cc(I)c1O (configuration not stated)	1	1.1
O=C(/C=C1/Nc2ccccc2NC1=O)Nc1cccc(C(F)(F)F)c1	5	0.93
Cc1ccc(-c2nnc(Nc3ccc4c(c3)nc(C)n4C)c3ccccc23)cc1	5	0.71*
SMILES	NS3h inh CB	Cy5 interf NS3h
O=C(NCCCO)/C(=C/c1ccc(-c2cccc([N+](=O)[O-])c2)o1)NC(=O)c1ccccc1	9	0.79*
O=C1NC(=Nc2cccc(O)c2)S/C1=C\c1ccc(F)cc1	7	1.1
COc1ccc(Cl)cc1S(=O)(=O)N1CCC(Cc2ccccc2)CC1	-6	0.97
CS(=O)(=O)N(CC(=O)N(Cc1ccccc1)Cc1ccccc1)c1ccc(Cl)cc1	25	0.68*
Cc1oc2cc(Br)c(OC(=O)C(C)(C)C)cc2c1C(=O)OC(C)C	12	0.98
CCc1ccc(NC(=O)c2ccc(C)c([N+](=O)[O-])c2)cc1	-5	1
CCOc1ccc(S(=O)(=O)N(CC(=O)NC(C)CC)c2ccc(C)cc2)cc1 (configuration not stated)	-4	1.1
CCCS(=O)(=O)c1c(S(=O)(=O)CCC)c2c(N)cccn2c1C(=O)c1ccc(OC)cc1	18	0.66*
CC1(C)CC(=O)C=C(Nc2ccccc2C#N)C1	-5	0.97
Cc1ccc(C)c(NC(=O)c2ccc([N+](=O)[O-])cc2)c1	8	0.69*
O=C1C=C(Nc2ccccc2)C(=O)N1c1ccccc1Cl	11	1
COc1ccc(N(CC(=O)Nc2ccc(Br)cc2)S(=O)(=O)c2ccc(OC)c(OC)c2)cc1	10	0.7*
COc1cc(/C=N\n2cnnc2)cc(OC)c1O	1	0.67*
N/C(=N/OC(=O)c1ccc(I)cc1)c1ccc([N+](=O)[O-])cc1	3	0.95
Cc1ccc2[nH]c(O)c(N=NC(=O)COc3ccccc3)c2c1Br	11	0.86
COc1ccc(Cl)cc1C(=O)NCc1ccccn1	-2	0.95
O=C1CC(c2ccccc2)CC2=C1C(c1cccc([N+](=O)[O-])c1)Nc1ccc(C(=O)c3ccccc3)cc1N2 (configuration not stated)	14	0.69*
Cc1ccc(N2C(=O)NC(=O)/C(=C\c3ccc(-c4ccc([N+](=O)[O-])cc4Cl)o3)C2=O)cc1	6	0.88
CC(=O)Oc1ccc(/C=C2\C=C(c3ccc(C)cc3)OC2=O)c(OC(C)=O)c1	5	1
COc1ccc(OC)c(CN2CCN(Cc3ccc(OC)c(Br)c3)CC2)c1	-7	0.93
CCC(=O)Nc1sc2c(c1C(=O)Nc1ccc(OC)cc1)CCC2	-7	0.9
C=CCN1C(=O)/C(=C\c2ccc(OC(=O)c3cccc(Br)c3)cc2)SC1=S	7	0.75*
O=S(=O)(NOCc1ccccc1)c1ccccc1	-13	0.95
CC(=O)c1c(C)nc2ccccc2c1-c1ccc(Cl)cc1	6	0.96
Cc1cc(C)n(S(=O)(=O)c2ccc3c(c2)C(=O)c2cc(S(=O)(=O)n4nc(C)cc4C)ccc2-3)n1	-57	0.64*
SMILES	NS3h inh CB	Cy5 interf NS3h
Cc1ccc(N2C(=O)CC(N3CCN(c4cccc(Cl)c4)CC3)C2=O)cc1Cl (configuration not stated)	-3	1
C(=N/n1cnnc1)/c1cc2ccccc2[nH]1	23	0.74*
COc1ccc2nc(SCC(=O)NCc3ccccc3)[nH]c2c1	6	1
CC(=O)c1ccc(-n2c(C)ccc2C)cc1	0	1.1
O=c1oc(-c2cccs2)nc2sc3c(c12)CCCCC3	-3	0.97
O=C(O)CN1C(=O)S/C(=C/C(Cl)=C/c2ccc([N+](=O)[O-])cc2)C1=O	11	1.1
CC(C)(C)SCCN=C1NS(=O)(=O)c2ccccc21	-5	1.1
CCOC(=O)c1ccc(N2C(=O)C3C4C=CC(C4=C(C)C)C3C2=O)cc1 (configuration not stated)	10	0.88
O=c1oc(-c2ccccc2)nc2sc3c(c12)CCCC3	15	0.69*
Cc1ccc(C)c(OCCCCN2CCCC2)c1C	0	0.72*
C/C(=N/N=C\c1cccc([N+](=O)[O-])c1)C1C(=O)c2ccccc2C1=O	9	0.62*
COc1ccc(CN2CCN(CC3CC4C=CC3C4)CC2)cc1Br (configuration not stated)	-9	0.75*
COc1cc2nc(-c3cccc(Br)c3)oc(=O)c2cc1OC	36	1
O=C(Nc1ccc(Cl)cc1)Nc1ccc(Br)cc1	-3	1
O=C(N1CCN(C(=O)C23CC4CCC(CC(C4)C2)C3)CC1)C12CCC3CC(CC(C3)C1)C2	2	1.1
O=C(COc1ccccc1Cl)Nc1cc(C(F)(F)F)ccc1Cl	-2	1
COC(=O)c1ccccc1NC(=O)Cn1cnc([N+](=O)[O-])n1	7	0.69*
